In PubChem BioAssay (NCI) one finds growth data, which are given here for 38 compounds.

Structures are written as SMILES. This is part of a sample that, as a whole, favours compounds with a hit. Of some 83,000 tested, about 20% had one in any assay.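 Negative percent growth values reflect cell death: -40 means 40% of the cells present at the start died, and -100 means all died.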 Unmarked numbers belong to inactive results. Active and inactive are the calls of the source. Rule for the calls: active = growth percent below 10; inactive = the rest.

This assay deals with NCI-H226 lung. Kind of assay: NCI-60 one-dose screen, 48 h (100 = growth as untreated, 0 = no growth, -100 = all killed). As to conditions: 10 µM unless noted.
On to `O=C1COCCN1c1ccc(NCc2cn(C(=O)c3ccc(Cl)cc3)c3ccccc23)cc1`, for which the growth is -61.1% (active). To `COc1ccc(-c2cnc3ccccc3n2)cc1` belongs 82.7%. On to `CCOC(=O)C1=C(N)Oc2c(sc3c(C)cccc23)C1c1ccc(OC)cc1` (stereo not drawn), for which the growth was 55.2%. Under `FC(F)(F)c1cc(Nc2ccc3c(OCCCN4CCOCC4)cccc3n2)ccc1Cl` stands 68.5%; under `COc1cc(C(=O)c2cc(C)c3[nH]c4ccc(O)cc4c3c2C)cc(OC)c1OC`, 53%. To `Cc1ccc(C(=O)N/N=C/c2cccc(Oc3ccccc3)c2)cn1` belongs 66.9%; to `CC(=O)CC(c1cccs1)c1c(-c2ccccc2)[nH]c2ccccc12` (stereo not drawn), 84.3%; to `NC(=O)C1(Nc2ccc(Br)cc2)CCCC1`, 98.9%. On to `COc1ccc(-c2c(C(=O)NS(C)(=O)=O)n(Cc3cccc(C(F)(F)F)c3)c3ccccc23)cc1`, for which the growth was 82.1%. As for `O=C1NC(=O)C(c2ccccc2)(c2ccccc2)N1Cc1cn(-c2c3ccccc3nc3ccccc23)nn1`, the growth was 99.5%.

On to `CCCCn1c(-c2ccc(C(=O)O/N=C(\N)c3ccc(OC)cc3)cc2)nc(-c2ccccc2)c1-c1ccccc1`, for which the growth is 69.5%.

On to `COc1cc(Nc2nc(NCCN)nc3cc[nH]c(=O)c23)cc(OC)c1`, for which the growth is 93.7%. Consider `COc1ccc(-c2[nH]c3ccc(OC)cc3c2/C=C(\C#N)S(=O)(=O)c2ccccc2)cc1`, for which the growth is 72.3%. To `COc1ccc(C2=Nn3c(nnc3-c3cc(Cl)cc(Cl)c3Cl)SC2)cc1` belongs 64.8%; to `COc1ccc(C(=S)N2CCN(c3cccc(C)c3)CC2)cc1OC`, 98.4%. Under `COc1cc(CCCO)c(OC)c(OC)c1OC` stands 102%; under `O=C(Nc1nc2ccc(F)cc2s1)c1cccnc1Nc1ccc(Cl)cc1Cl`, 52.6%. In the case of `Cc1cccc2c3c(sc12)C(c1ccc(F)cc1)C(C#N)=C(N)O3` (stereo not drawn), the growth is 26.1%. For `BrCCCc1n(Cc2ccc3ccccc3c2)c2ccccc2[n+]1Cc1ccc2ccccc2c1`, the growth is -72.6% (active). Under `CCOC(=O)Cn1c(C)c(/C=N/NC(=O)c2cc3c(ccc4ccccc43)o2)c2ccccc21` stands 19.4%. Under `CCOC(=O)c1sc2ncc(-c3ccc(OC)cc3)n2c1C` stands 84.3%; under `O=c1c2cccc(F)c2sc2c(NCCCNCCO)nc3ccccc3c12`, 58%; under `CNCCCNc1nc2ccccc2c2c(=O)c3cc(F)ccc3sc12`, 81.7%. Under `CC(=O)OC[C@H]1OC(Sc2sc(C(=O)c3ccc(Cl)cc3)c(N)c2-c2nc3ccccc3s2)[C@H](OC(C)=O)[C@@H](OC(C)=O)[C@@H]1OC(C)=O` (stereo partly drawn) stands 75.9%; under `OC(c1ccccc1)C(NC(Cc1ccccc1)c1ccccc1)c1ccccc1` (stereo not drawn), 82.1%; under `CCOC(=O)c1cn2ncnc(Oc3ccc(NC(=O)NCCN(C)C)c(Cl)c3)c2c1C`, 93.2%. With `Cc1nc2ccccc2c(/C=C/c2ccccc2)c1C(=O)/C=C/c1ccc(C(F)(F)F)cc1`, the growth was -42.2% (active).

On to `Cc1[nH]c(C(=O)Nc2ccc(C(=O)NCCN)cc2OC(C)C)c(Cl)c1Cl`, for which the growth was 93.5%. To `CN1CCN(c2ccc(-c3cnc4c(-c5csc6ccccc56)cnn4c3)cc2)CC1` belongs -5.69% (active); to `c1ccc(-c2nc3sc(-c4ccccc4)cn3n2)cc1`, 72.2%; to `COc1c(B(O)O)cc(F)cc1-c1nc2ccc3[nH]ncc3c2c2c1CCCC2`, 8.89% (active).

On to `CNCCCC12CCC(c3ccccc31)c1ccccc12`, for which the growth is 107%. Under `C=C1C(=O)O[C@H]2[C@H]1CC/C(COC(=O)C(C)c1ccc(CC(C)C)cc1)=C\CC[C@@]1(C)O[C@@H]21` (stereo partly drawn) stands 83.6%.

For the compound `CC1=C(C)C(=O)C(Nc2cccc(C(=O)OC(C)(C)C)c2)=C(Br)C1=O`, the growth was 86.5%. Take `COc1ccc(C2CC(c3ccc(Nc4ccnc5cc(Cl)ccc45)cc3)=NN2C=O)cc1` (stereo not drawn): the growth is 90.5%.

As to `Cc1nc(NC(=O)COc2ccc(/C=C3\Cc4ccc(Cl)cc4C3=O)cc2)sc1C`, the growth is 99.2%. For the compound `Cc1ccc2c(-c3cc(-c4ccccc4)nc(N)c3C#N)cc(=O)oc2c1`, the growth was 95.9%. For `CN(C)c1ccc(/C=N\Nc2cc(=O)[nH]c3ccc(Cl)cc23)cc1`, the growth was 75%.
